Experimental data published in ChEMBL document CHEMBL1157539, “Thousands of chemical starting points for antimalarial lead identification” (Nature, 2010).

What was measured:
Assay type in all cases: functional
Plasmodium falciparum [1] = test: GSK_TCMDC: Inhibition of Plasmodium falciparum 3D7 in whole red blood cells, using parasite LDH activity as an index of growth. Test compounds present at 2uM
Plasmodium falciparum [2] = test: GSK_TCMDC: Inhibition of Plasmodium falciparum Dd2 in whole red blood cells, using parasite LDH activity as an index of growth. Test compounds present at 2uM
HepG2 = test: GSK_TCMDC: Percent inhibition of human HepG2 cell line. Test compounds present at 10uM.

| SMILES | Inhibition (Plasmodium falciparum [1]) | Inhibition (Plasmodium falciparum [2]) | Inhibition (HepG2) |
| --- | --- | --- | --- |
| Br.CCCOc1ccc(CCCON2C(N)=NC(N)=NC2(C)C)cc1 | 95% | 94% | 65% |
| CCCc1cc(Cc2cnc(N)nc2N)cc(CCC)c1OCCCCCC(=O)OCC | 95% | 0% | 12% |
| O=C(/C=C/c1ccc(I)cc1)NCCCCCN1CCC(c2c[nH]c3ccccc23)CC1 | 95% | 2% | 43% |
| CCc1ccc(NC(=O)c2ccc(CN3CCCN(Cc4cccc(Cl)c4)CC3)cc2)cc1.O=C(O)C(F)(F)F | 84% | 2% | 50% |
| Br.c1cc(C2=NC3CCCCC3N2)ccc1OCCCCCOc1ccc(C2=NC3CCCCC3N2)cc1 (centres undefined) | 100% | 23% | 80% |
| Cc1cc(NCCCCCCN)nc(Nc2ccc(Cl)cc2)n1 | 100% | 26% | 25% |
| O=C(C=Cc1ccc(Cl)c(Cl)c1)NCCCCCN1CCC(CCCNC(=O)C2CC2c2ccccc2)CC1 (centres undefined) | 95% | 12% | 45% |
| Cc1cccc2nc(-c3ccc(-c4cccc(NC(=O)Nc5cccc(C#N)c5)c4)cc3)[nH]c12 | 100% | 86% | 25% |
| NS(=O)(=O)c1cccc(-c2ccc3c(O)ncnc3c2)c1 | 99% | 100% | 6% |
| CS(=O)(=O)Nc1cccc(-c2cnc3[nH]cc(-c4cc(N)cc(C(=O)O)c4)c3c2)c1 | 96% | 96% | 40% |
| Cn1nccc1C(=O)NCCNCc1ccc(-c2cccc(-c3nc4cc(F)ccc4[nH]3)c2)cc1.O=C(O)C(F)(F)F | 100% | 98% | 37% |
| O=C1C2C(c3ccc(Cl)c(Cl)c3)N3CC(OCc4ccccc4)CC3(C(=O)O)C2C(=O)N1c1ccc(Br)cc1 (centres undefined) | 100% | 86% | 14% |
| CCN(CCN(C)C)Cc1ccc(-c2ccc(NS(=O)(=O)c3cccc4cccnc34)cc2)cc1.O=C(O)C(F)(F)F | 91% | 57% | 16% |
| Cc1ccc(-c2ccn(Cc3cccc(OCc4ccccc4)c3)n2)cn1.Cc1ccc(-c2ccnn2Cc2cccc(OCc3ccccc3)c2)cn1 | 82% | 64% | 0% |
| Cc1cc(C)c2oc(-c3cccc(NC(=O)c4ccc([N+](=O)[O-])o4)c3C)nc2c1 | 90% | 67% | 0% |
| COc1ccc(-c2cccc(NC(=O)c3cccc(C#N)c3)c2)cc1CN1CCCC1.O=C(O)C(F)(F)F | 98% | 32% | 28% |
| Cc1cccc2nc(-c3cccc(-c4cccc(NC(=O)Nc5ccsc5)c4)c3)[nH]c12 | 100% | 41% | 15% |
| O=C(Nc1cccc(-c2csc(-c3nc4ccccc4[nH]3)c2)c1)c1cccnc1 | 98% | 45% | 18% |
| Clc1cc(Nc2ncnc3cc(C#C[C@H]4CCCN4)sc23)cc2nc(Cc3ccccc3)[nH]c12.O=C(O)C(F)(F)F | 91% | 57% | 29% |
| Fc1ccc2[nH]c(-c3cccc(-c4cccc(CN5CCN(c6cnccn6)CC5)c4)c3)nc2c1.O=C(O)C(F)(F)F | 93% | 35% | 17% |
| COc1ccccc1C1CCN(Cc2csc(NC(=O)c3ccc(-c4ccc(C(F)(F)F)cc4)cc3)n2)CC1 | 85% | 23% | 62% |
| O=[N+]([O-])c1ccccc1/C=N/Nc1ccnc2cc(Cl)ccc12 | 100% | 89% | 0% |
| COc1ccc2nccc(NC(=O)C3CCC(NCc4ccc5c(c4)NC(=O)CS5)CC3)c2c1 (centres undefined) | 94% | 19% | 0% |
| CN(C)CCC1CCCc2ccc(NC(=O)Nc3ccc(-c4ccncc4)c4ccccc34)cc21.Cl (centres undefined) | 89% | 27% | 34% |
| COc1cc(Cc2cnc(N)nc2N)ccc1OCc1cccc(Oc2ccccc2)c1 | 84% | 21% | 18% |
| Cc1ccc(Cc2cnc(CN3CCCCC3)c(O)c2)cc1.Cl | 93% | 75% | 4% |
| CCOc1cc(Cl)c(C(C)NC(=O)c2cccc(OC)c2)cc1OCC (centres undefined) | 98% | 92% | 29% |
| CCC[C@@H]([C@@H](CC(C)C)C(=O)N[C@@H](CCCNc1nccc(C(F)(F)F)n1)C(=O)Nc1nccs1)N(O)C=O | 99% | 98% | 0% |
